For 22 sequences, PBM binding z-score results are on record in the supplement of paper PMC6555819.

The assay relates to PPARg homodimer (NR concentration 180 nM). Kind of assay: PBM binding z-score (relative to random genomic background probes); higher = stronger binding; sequences stand for … in GC…GCGATTGACAGCGTAGAATGAAGG
In outline:
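Ligand-free nuclear receptor dimers were bound for 1 h to custom Agilent 4×180K protein-binding microarrays. Detection used antibodies against each partner (one per run). Binding z-scores rest on regression-normalized fluorescence, with random background probes as the reference.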
Turning to CCTAGTGGGCCATTCAGAGGTCATTGATCATATG, the PBM binding z-score was 4.35.

Take TAGCCTAGGTCATGGTCCAGTATACCACGCGAAC: the PBM binding z-score came to 0.886.

As to CAAACTAGGTCAAAGGTCTAAGTCGAGCCAACCA, the PBM binding z-score came to 7.53.

As for CCTACTGGGCCATCAGGTCATAGATATCAACGTT, the PBM binding z-score was determined as 1.49.

TCTATTAGTTGGTTAGGGCAACCGAAACAGCGGA yielded a PBM binding z-score of 0.798.

Turning to CGTCCAAGGTTAGCAGGTCAGTGAAAGCGACGTG, the PBM binding z-score was determined as 1.06.

GGTGCTAGGTCAGGTTGGTCAGCTAACGGGTACG showed a PBM binding z-score of 1.8.

On to TTACCAAGGTGGGCTGAGGTCGTTGATCCAACTC, for which the PBM binding z-score is -0.101.

CAAACTAGGTCAAAGGTCATAGTCGAGCCAACCA displayed a PBM binding z-score of 5.55.

In turn, GCTGTTAGTTGAAAGGGCAACCGAATGATTCTCG returned a PBM binding z-score of 1.39.

The sequence CGAACTAGGTCAGCCAGGACAGTGAATACATTGA showed a PBM binding z-score of 1.34.

Turning to CCTACTGGGCCATCAGGTCATGGATATCAACGTT, the PBM binding z-score amounted to 1.85.

Take GGAACGAGGGCATTCGAGTTGATGGCATGGCGAT: the PBM binding z-score was -0.644.

The sequence TAGCCTTGGTCAGATCGGGCCAGTATACGCTATA yielded a PBM binding z-score of -1.31.

Consider AGAATGAGGTTAAGATCAGGGACACAGAATACAT, for which the PBM binding z-score is 1.01.

The sequence AGTCAAAGTTCACTAGGTGACGTAAGATTCAGCT had a PBM binding z-score of 3.29.

Sequence GCTGCTAGGTCAACTGATGGTCAGTTAAAGCTCG displayed a PBM binding z-score of 1.79.

For the sequence GGCACGAGGGCATTCGAGTTGATAGCATGGCGAT, the PBM binding z-score was -0.356.

As for ACTCGGAGGACAAAGGTCAGAGCAACGCCAGTGA, the PBM binding z-score was 2.78.

Sequence ACTCGGAGAACAAAGGTCAGAGCTACGCCAGTGA gave a PBM binding z-score of 1.94.

In turn, TAGCCTAGGTCATGGGCCCGTATACCACGCGAAC displayed a PBM binding z-score of 1.07.

Regarding ATATGTAGATTAAGGGTCATTCAGGTTGGTTCGC, the PBM binding z-score is 3.29.
